Measured values from PubChem BioAssay AID1159580 (chemical genetic matrix, 2015).
Screen size: about 5,500 compounds; about 2,000 (36%) were called active. About 18% were inconclusive and are not listed. Rule as the data show it: active = normalized growth mostly below about 0.91 (no sharp cut-off); inconclusive = no clear call, values can overlap the other calls; inactive = mostly above about 0.92. Some of the results follow.

Experiment: chemical genetic growth profiling, strain panel (AID 1159580);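 also: tested at 20 µM; growth read once vehicle control cultures reached saturation at 30 °C; 1 = growth at the plate median or of vehicle wells; lower values mean less growth of the strain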
Conditions: S. cerevisiae deletion strains, growth OD

Measured: normalized growth

O=S(=O)(c1cccc2c(I)cccc12)N1CCCNCC1
inactive: locus YAL013W, strain DEP1, stronger effect = lower value 0.983 | locus YAL040C, strain CLN3, stronger effect = lower value 0.979 | locus YCL061C, strain MRC1 (second series), stronger effect = lower value 0.984 | locus YDR150W, strain NUM1, stronger effect = lower value 0.991 | locus YDR363W, strain ESC2, stronger effect = lower value 0.958 | locus YER002W, strain NOP16, stronger effect = lower value 1.01 | locus YGR078C, strain PAC10, stronger effect = lower value 0.982 | locus YGR229C, strain SMI1, stronger effect = lower value 1 | locus YJR075W, strain HOC1, stronger effect = lower value 1.01 | locus YNL128W, strain TEP1, stronger effect = lower value 1.06 | locus YNL153C, strain GIM3, stronger effect = lower value 0.927 | locus YNL175C, strain NOP13, stronger effect = lower value 0.995 | locus YNL197C, strain WHI3, stronger effect = lower value 0.986 | locus YNL224C, strain SQS1, stronger effect = lower value 1.02 | locus YOR083W, strain WHI5 (second series), stronger effect = lower value 0.932 | locus YPL241C, strain CIN2, stronger effect = lower value 0.984
